# Laboratory results as given in ChEMBL document CHEMBL1961873, “Compounds: GSK PKIS; Assays: Nanosyn kinase panel” (2012).
# Key:
# [1] = molecular target: T1, Serine/threonine-protein kinase D2 (Homo sapiens) (UniProt Q9BZL6); settings: at 1 µM;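 note: mean value of PRKD2 inhibition, from the GSK PKIS screening panel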
# T1 sequence (whole entry): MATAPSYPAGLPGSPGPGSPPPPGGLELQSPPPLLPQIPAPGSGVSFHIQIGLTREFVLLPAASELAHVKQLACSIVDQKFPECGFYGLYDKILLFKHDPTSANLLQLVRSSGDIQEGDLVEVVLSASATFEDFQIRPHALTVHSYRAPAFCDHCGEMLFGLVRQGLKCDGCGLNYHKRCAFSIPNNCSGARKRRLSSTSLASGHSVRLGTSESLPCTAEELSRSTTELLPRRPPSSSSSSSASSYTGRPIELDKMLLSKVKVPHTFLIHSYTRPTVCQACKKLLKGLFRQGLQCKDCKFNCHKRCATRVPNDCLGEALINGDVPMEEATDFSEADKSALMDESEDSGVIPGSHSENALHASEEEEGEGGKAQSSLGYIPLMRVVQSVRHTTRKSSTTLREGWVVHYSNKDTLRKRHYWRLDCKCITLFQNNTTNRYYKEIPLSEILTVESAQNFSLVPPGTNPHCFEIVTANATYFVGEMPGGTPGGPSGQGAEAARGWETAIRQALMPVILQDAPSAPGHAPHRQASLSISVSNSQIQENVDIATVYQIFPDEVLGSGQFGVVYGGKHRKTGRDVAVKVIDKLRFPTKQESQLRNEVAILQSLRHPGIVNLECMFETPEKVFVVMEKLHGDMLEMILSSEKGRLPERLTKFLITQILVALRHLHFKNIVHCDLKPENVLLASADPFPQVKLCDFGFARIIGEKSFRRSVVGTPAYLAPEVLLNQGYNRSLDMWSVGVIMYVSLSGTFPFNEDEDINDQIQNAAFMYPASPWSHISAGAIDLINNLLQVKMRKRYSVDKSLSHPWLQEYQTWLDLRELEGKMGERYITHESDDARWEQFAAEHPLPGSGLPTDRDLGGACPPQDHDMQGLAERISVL
# [2] = molecular target: T2, Serine/threonine-protein kinase D3 (Homo sapiens) (UniProt O94806); settings: at 0.1 µM
# T2 sequence (whole entry): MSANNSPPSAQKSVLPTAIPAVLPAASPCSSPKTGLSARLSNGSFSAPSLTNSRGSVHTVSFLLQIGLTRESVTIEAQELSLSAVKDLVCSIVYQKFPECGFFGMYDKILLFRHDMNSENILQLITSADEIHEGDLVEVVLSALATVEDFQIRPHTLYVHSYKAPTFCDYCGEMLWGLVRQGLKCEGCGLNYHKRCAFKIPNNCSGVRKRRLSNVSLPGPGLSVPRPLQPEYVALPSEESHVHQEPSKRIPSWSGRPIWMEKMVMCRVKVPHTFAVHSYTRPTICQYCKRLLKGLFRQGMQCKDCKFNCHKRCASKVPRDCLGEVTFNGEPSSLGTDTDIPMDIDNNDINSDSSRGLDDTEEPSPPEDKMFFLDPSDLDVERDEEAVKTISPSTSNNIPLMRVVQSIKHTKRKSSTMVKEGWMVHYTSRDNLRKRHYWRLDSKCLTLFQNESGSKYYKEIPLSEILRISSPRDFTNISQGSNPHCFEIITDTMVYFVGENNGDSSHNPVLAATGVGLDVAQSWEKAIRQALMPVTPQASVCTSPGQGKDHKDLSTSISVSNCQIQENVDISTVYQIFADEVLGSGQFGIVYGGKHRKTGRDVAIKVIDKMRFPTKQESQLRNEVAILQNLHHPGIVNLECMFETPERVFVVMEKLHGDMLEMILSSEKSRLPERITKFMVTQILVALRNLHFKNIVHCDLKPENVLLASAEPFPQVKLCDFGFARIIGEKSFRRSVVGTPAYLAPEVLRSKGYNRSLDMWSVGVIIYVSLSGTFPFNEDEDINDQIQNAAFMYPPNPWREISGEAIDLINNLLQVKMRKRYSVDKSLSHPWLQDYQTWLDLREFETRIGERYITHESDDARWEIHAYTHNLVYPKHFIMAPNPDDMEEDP
# [3] = molecular target: T2, Serine/threonine-protein kinase D3 (Homo sapiens); settings: at 1 µM
# [4] = molecular target: T3, cGMP-dependent protein kinase 1 (Homo sapiens) (UniProt Q13976); settings: at 0.1 µM
# T3 sequence (whole entry): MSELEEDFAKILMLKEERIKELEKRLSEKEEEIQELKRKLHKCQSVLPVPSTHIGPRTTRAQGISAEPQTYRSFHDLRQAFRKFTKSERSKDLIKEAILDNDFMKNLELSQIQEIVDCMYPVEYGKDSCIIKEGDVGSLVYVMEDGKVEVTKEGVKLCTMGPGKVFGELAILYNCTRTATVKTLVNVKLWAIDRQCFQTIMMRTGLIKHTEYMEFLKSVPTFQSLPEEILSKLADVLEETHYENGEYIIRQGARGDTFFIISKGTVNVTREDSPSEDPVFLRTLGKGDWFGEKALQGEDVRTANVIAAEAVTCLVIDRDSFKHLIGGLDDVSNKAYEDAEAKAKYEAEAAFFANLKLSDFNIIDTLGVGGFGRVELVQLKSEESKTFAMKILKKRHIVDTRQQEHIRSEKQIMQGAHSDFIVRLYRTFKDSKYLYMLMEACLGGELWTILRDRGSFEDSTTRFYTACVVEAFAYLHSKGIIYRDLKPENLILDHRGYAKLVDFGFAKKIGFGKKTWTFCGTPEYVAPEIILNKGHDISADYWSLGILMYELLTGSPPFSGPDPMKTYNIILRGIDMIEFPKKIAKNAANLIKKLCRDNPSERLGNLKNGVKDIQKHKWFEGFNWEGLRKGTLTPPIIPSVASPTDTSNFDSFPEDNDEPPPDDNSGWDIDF
# [5] = molecular target: T3, cGMP-dependent protein kinase 1 (Homo sapiens); settings: at 1 µM
# [6] = molecular target: T4, cGMP-dependent protein kinase 2 (Homo sapiens) (UniProt Q13237); settings: at 0.1 µM
# T4 sequence (whole entry): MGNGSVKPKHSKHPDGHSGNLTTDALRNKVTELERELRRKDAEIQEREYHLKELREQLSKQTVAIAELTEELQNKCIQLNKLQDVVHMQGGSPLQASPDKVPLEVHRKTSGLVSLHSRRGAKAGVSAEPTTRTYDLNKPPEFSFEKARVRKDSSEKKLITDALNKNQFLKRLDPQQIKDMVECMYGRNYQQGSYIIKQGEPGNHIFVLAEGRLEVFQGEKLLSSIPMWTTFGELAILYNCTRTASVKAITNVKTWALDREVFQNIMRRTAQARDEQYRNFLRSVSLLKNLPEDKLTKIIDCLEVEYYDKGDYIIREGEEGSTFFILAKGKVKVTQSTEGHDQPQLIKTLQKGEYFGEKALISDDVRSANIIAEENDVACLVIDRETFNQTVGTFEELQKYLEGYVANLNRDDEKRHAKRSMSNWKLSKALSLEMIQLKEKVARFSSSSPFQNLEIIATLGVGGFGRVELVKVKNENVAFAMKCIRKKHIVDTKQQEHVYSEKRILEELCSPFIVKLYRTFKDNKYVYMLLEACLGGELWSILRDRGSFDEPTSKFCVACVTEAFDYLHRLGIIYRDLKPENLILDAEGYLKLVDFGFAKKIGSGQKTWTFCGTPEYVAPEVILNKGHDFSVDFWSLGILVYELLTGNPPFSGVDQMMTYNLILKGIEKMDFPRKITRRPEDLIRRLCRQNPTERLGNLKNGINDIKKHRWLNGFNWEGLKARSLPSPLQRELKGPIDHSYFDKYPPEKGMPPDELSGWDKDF
# [7] = molecular target: T4, cGMP-dependent protein kinase 2 (Homo sapiens); settings: at 1 µM
# [8] = molecular target: T5, cAMP-dependent protein kinase catalytic subunit PRKX (Homo sapiens) (UniProt P51817); settings: at 0.1 µM
# T5 sequence (whole entry): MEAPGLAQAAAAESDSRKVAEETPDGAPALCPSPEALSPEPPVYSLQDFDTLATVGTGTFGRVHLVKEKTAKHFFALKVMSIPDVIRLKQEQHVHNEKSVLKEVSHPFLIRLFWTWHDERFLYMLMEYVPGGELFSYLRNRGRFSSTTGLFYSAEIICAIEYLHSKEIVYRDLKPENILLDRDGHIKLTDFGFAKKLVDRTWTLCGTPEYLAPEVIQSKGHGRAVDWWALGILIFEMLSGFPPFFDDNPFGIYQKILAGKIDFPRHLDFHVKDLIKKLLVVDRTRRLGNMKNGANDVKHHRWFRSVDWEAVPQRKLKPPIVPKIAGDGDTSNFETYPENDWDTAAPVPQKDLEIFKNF
# [9] = molecular target: T5, cAMP-dependent protein kinase catalytic subunit PRKX (Homo sapiens); settings: at 1 µM
# [10] = molecular target: Rho-associated protein kinase 1 (Homo sapiens) (UniProt Q13464); settings: at 0.1 µM;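 note: values are mean percent inhibition of ROCK1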
# Chain of Rho-associated protein kinase 1 (Homo sapiens) (Q13464 2-1354 limits assumed): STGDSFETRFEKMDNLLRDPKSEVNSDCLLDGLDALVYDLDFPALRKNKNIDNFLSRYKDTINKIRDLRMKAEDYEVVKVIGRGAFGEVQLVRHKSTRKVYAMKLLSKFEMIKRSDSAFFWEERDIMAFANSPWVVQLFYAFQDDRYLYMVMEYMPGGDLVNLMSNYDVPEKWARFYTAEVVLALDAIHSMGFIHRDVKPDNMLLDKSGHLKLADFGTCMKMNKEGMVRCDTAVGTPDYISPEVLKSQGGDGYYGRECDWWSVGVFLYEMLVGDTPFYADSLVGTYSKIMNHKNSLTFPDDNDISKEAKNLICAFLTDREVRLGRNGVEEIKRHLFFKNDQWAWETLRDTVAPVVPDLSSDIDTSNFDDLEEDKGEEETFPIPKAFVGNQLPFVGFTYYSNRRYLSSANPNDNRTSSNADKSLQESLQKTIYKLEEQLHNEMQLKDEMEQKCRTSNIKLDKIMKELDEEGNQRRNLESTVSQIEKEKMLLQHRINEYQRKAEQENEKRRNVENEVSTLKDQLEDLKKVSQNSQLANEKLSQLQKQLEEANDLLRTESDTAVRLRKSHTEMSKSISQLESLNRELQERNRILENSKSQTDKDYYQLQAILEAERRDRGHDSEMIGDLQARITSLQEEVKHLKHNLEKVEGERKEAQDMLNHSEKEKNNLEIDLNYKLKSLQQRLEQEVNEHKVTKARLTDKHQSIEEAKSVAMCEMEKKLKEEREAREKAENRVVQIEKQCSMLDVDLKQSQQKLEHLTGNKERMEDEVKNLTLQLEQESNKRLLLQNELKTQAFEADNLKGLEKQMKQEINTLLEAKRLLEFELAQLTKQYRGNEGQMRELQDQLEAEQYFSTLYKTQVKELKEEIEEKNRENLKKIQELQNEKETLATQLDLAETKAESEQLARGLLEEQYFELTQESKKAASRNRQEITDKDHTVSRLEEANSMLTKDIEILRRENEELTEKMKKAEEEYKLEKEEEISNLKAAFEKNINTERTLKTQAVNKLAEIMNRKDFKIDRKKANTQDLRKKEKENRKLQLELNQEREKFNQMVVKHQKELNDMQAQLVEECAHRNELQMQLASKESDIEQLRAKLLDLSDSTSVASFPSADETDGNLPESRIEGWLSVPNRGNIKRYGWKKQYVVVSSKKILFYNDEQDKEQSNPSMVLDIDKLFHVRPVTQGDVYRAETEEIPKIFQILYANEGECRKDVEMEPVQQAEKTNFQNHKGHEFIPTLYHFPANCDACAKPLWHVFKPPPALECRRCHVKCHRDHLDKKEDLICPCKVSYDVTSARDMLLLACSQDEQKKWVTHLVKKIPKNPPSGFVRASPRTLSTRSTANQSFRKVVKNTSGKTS
Compound,inhibition [1] [%],inhibition [2] [%],inhibition [3] [%],inhibition [4] [%],inhibition [5] [%],inhibition [6] [%],inhibition [7] [%],inhibition [8] [%],inhibition [9] [%],inhibition [10] [%]
Cc1ccc(C(=O)NC2CCCCC2)cc1-c1ccc(C(=O)NCC2CC2)cc1,2.9,2.25,2.53,4.55,4.23,2.62,2.94,2.1,0.91,1.64
Cc1ccc(NC(=O)c2ccnc(N3CCCC3)c2)cc1-c1ccc(C(=O)NCC2CC2)cc1,9.48,3.21,10.1,2.12,6.39,3.92,6.54,1.47,2.53,10
O=C1Nc2ccc(C(=O)c3ccco3)cc2C1=Cc1cc(Cl)c(O)c(Cl)c1,5.54,3.68,6.98,1.67,4.46,1.29,5.93,1.34,2.91,1.44
COC(=O)Nc1nc2cc(Oc3cccc(NC(=O)Nc4cc(C(F)(F)F)ccc4F)c3)ccc2[nH]1,1.8,0.2,2.71,2.33,2.11,1.2,6.47,0.81,2.2,-0.55
N#Cc1c(NC(=O)c2cccc3ccccc23)sc2c1CCCC2,2.96,4.61,4.09,3.4,3.28,1.51,3.5,2.34,1.92,0.98
COc1ccc(-c2coc3ncnc(N)c23)cc1,6.47,4.56,7.56,2.84,3.68,2.51,3.93,1.76,1.11,3.01
O=C1NC(=O)C(c2ccccc2Cl)=C1Nc1cccc(O)c1,2.71,2.73,2.86,2.17,3.29,1.54,4.57,2.14,4.07,3.29
CCn1c(-c2nonc2N)nc2c(N3CCCC3)nccc21,-0.31,-0.29,0.75,0.96,3.63,1.09,9.26,0.17,0.74,3.22
O=C1NC(=O)C(N2CCc3ccccc32)=C1c1ccc(Cl)cc1,4.56,5.53,6.02,3.3,4.19,2.11,4.33,1.91,0.77,1.88
CCn1c(-c2nonc2N)nc2cncc(C(=O)N3CCNCC3)c21,4.19,5.65,4.94,5.91,9.25,6.28,7.34,3.9,3.75,
CC(=O)Nc1cccc(C#Cc2cncnc2Nc2ccc(OCc3cccc(F)c3)c(Cl)c2)n1,-0.67,-1.15,-1.81,2.8,3.25,3.49,6.99,1.81,5.08,1.28
COc1cc2ncn(-c3cc(OCc4ccccc4C(F)(F)F)c(C(N)=O)s3)c2cc1OC,-1.87,0.67,-0.49,2.93,0.86,1.68,1.12,1.89,2.8,1.68
CS(=O)(=O)CCNCc1nc(-c2ccc3ncnc(Nc4ccc(F)c(Cl)c4)c3c2)cs1,2.87,1.23,1.58,1.73,3.32,0.95,2.67,0.91,1.76,1.23
Nc1ncnc2occ(-c3ccc(NC(=O)Nc4cc(C(F)(F)F)cc(C(F)(F)F)c4)cc3)c12,1.29,1.47,1.15,1.23,1.54,0.73,1.97,-0.03,-3.64,6.3
COc1cc(C=NNc2ncnc3c2cnn3-c2ccccc2)ccc1O,2.86,2.52,3,1.67,1.52,2.05,4.06,1.55,1.36,0.41
COc1cc2ncn(-c3cc(OCc4ccccc4Cl)c(C(N)=O)s3)c2cc1OC,1.64,0.33,0.33,1.08,3.55,0.53,1.84,-0.05,-3.1,-0.3
COc1ccc2cc(-c3c(-c4ccncc4)nc(-c4ccc([S+](C)[O-])cc4)n3C)ccc2c1 (centres undefined),4.99,3.54,4.91,1.31,4.18,2.83,4.08,1.36,-0.32,0.49
